According to PubChem BioAssay (NCATS):
Values without a mark were called inactive. Inconclusive results are not listed. Where a call stands in place of a potency, no number is given. Activity calls are given as the source filed them. Unless noted, calls follow the shape of the full dose curve.

Legend:
[1] = molecular target: Cytochrome P450 1A2 (Homo sapiens) (UniProt P05177); assay: p450-cyp1a2 (AID 410); also: potency is read from the fitted curve at half-maximal effect
In short: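 Luminescent readout of luciferin formed from Luciferin-ME by human CYP1A2; data normalized against complete inhibition by 57 uM furafylline. Enzyme 20nM, substrate 100uM at Km, 100mM KPO4 buffer, 60 min reaction at room temperature.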

[2] = molecular target: Glucocorticoid receptor (Homo sapiens) (UniProt P04150); assay: GR-EFC Redistribution (AID 451); details: CHO-K1 GR-EFC translocation, beta-gal luminescence, 2 h; also: potency is read from the fitted curve at half-maximal effect
Sequence of Glucocorticoid receptor (Homo sapiens) (P04150 whole entry, looked up, the tested form may be a part): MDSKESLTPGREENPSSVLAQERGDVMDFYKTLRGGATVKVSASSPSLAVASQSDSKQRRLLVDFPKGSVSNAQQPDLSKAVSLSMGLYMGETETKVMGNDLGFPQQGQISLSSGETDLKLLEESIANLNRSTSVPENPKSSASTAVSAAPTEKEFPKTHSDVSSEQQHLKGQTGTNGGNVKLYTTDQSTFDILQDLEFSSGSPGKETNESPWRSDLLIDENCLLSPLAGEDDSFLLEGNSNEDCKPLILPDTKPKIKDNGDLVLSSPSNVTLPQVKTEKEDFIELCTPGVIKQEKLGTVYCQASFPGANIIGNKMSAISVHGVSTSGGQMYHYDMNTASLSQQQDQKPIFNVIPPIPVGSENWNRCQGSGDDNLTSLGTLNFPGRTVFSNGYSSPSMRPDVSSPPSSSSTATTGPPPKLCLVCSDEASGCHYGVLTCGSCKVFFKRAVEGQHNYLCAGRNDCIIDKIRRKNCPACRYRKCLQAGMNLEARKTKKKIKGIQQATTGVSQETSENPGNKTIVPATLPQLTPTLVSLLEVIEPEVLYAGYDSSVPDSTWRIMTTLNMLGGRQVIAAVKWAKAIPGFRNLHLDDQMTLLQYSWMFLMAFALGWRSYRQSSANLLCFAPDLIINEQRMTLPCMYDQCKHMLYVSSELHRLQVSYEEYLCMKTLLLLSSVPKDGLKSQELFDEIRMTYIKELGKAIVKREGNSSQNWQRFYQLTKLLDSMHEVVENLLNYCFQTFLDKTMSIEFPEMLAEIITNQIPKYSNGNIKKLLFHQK
In short: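 Translocation of GR-ED fusion to nuclear EA restores b-gal, read by luminescence after 1 h room-temperature detection. Engineered CHO-K1 biosensor cells, 1,000/well, exposed 2 h at 37 C to titrations up to 46 uM final.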

[3] = molecular target: Mitogen-activated protein kinase 10 (Mus musculus) (UniProt Q61831); assay: JNK3 AlphaScreen Assay (AID 530; active = well fitted curve in either direction with a large enough effect, not every such curve was filed as active;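 also: kinase came from lysate of stimulated human HepG2 cells; signal reports phosphorylation of biotinylated GST-cJun 1-79 at Ser73 with 10 µM ATP; series mostly up to about 57 µM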)
In short: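 Compound titrations were preincubated 15 minutes at room temperature with substrate, antibody and pre-activated JNK3-containing HepG2 lysate. Reactions were started with 10 uM ATP and stopped with EDTA-containing bead buffer for AlphaScreen detection.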

[4] = molecular target: 3',5'-cyclic-AMP phosphodiesterase 4B (Homo sapiens) (UniProt Q07343); assay: qHTS Assay for Inhibitors of PDE-IV (AID 607; active = well fitted activation curve with a large enough effect in the main read-out, with a control signal flat, not every such curve was filed as active)
Sequence of 3',5'-cyclic-AMP phosphodiesterase 4B (Homo sapiens) (Q07343 whole entry, looked up): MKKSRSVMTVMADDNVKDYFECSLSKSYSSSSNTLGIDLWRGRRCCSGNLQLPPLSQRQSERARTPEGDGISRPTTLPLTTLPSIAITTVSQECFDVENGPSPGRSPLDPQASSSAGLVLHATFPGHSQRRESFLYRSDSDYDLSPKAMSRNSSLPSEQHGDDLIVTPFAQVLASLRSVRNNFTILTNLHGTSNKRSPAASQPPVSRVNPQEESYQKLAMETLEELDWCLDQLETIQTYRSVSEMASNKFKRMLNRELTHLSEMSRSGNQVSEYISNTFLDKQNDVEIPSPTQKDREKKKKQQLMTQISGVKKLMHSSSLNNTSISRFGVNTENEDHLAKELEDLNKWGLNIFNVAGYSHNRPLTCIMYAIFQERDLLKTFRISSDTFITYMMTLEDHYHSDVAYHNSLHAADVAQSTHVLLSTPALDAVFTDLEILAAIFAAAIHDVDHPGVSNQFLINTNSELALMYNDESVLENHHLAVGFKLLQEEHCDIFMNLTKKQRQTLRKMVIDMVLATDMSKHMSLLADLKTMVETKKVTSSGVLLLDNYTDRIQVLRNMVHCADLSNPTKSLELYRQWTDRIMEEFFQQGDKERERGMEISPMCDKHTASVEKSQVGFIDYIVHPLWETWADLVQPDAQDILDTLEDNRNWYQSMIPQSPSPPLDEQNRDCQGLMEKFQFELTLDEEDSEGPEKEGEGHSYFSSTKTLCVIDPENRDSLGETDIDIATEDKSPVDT
In short: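 Live HEK293 cells with a modified cyclic nucleotide-gated (CNG) channel report intracellular cAMP via membrane-potential dye fluorescence (ex 535/em 590 nm). Endogenous PDE-IV was targeted. Compounds were tested at up to 22.9 uM final; RO 20-1724 100 uM served as control.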

[5] = molecular target: Cytochrome P450 2C9 (Homo sapiens) (UniProt P11712); assay: qHTS Assay for Inhibitors and Substrates of Cytochrome P450 2C9 (AID 883; active = well fitted inhibition curve with a large enough effect; also: nearly all actives have a fitted effect of over 60% in size)
Sequence of Cytochrome P450 2C9 (Homo sapiens) (P11712 whole entry, looked up): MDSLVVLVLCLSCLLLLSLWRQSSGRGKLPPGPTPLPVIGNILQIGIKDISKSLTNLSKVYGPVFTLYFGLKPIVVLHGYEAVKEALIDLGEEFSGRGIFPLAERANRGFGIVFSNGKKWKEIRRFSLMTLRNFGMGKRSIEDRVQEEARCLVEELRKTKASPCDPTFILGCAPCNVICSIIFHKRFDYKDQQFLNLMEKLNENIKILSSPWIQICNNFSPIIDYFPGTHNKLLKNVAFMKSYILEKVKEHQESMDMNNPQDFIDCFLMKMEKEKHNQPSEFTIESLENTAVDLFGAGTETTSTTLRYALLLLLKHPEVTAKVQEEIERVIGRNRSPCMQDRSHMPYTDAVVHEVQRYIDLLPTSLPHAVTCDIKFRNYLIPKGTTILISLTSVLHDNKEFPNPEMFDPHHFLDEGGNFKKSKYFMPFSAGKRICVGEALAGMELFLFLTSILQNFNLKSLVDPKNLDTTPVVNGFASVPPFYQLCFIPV
In short: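 Luminescent read-out of deoxyluciferin hydroxylation, normalized to 57uM sulphaphenazole (AC100). Reaction: 10nM enzyme, 100uM Luciferin-H (equal to KM), 25mM KPO4, 10 min compound preincubation, then 60 min with NADPH regeneration, both at 37C.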

[6] = molecular target: Cytochrome P450 2D6 (Homo sapiens) (UniProt P10635); assay: qHTS Assay for Inhibitors and Substrates of Cytochrome P450 2D6 (AID 891; active = well fitted inhibition curve with a large enough effect; also: nearly all actives have a fitted effect of over 60% in size; also: potency is read from the fitted curve at half-maximal effect)
Sequence of Cytochrome P450 2D6 (Homo sapiens) (P10635 whole entry, looked up): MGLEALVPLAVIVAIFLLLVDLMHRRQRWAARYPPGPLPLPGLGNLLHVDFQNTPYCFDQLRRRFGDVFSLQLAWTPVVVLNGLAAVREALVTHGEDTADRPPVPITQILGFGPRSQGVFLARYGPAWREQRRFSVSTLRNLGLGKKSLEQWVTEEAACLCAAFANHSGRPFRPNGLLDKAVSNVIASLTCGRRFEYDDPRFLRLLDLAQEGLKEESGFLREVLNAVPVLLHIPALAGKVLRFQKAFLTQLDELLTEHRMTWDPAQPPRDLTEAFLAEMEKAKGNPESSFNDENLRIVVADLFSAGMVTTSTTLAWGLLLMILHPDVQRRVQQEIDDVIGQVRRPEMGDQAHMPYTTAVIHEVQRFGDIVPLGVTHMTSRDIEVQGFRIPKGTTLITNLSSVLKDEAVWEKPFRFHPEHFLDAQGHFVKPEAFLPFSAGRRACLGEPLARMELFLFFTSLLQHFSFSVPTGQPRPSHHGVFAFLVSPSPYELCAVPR
In short: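 Human CYP2D6 (5 nM) with 30 uM Luciferin-ME EGE (at Km) in 100 mM KPO4, compound preincubated 10 min, then NADPH regeneration system for 60 min at room temperature. Luciferin read by luminescence; normalized to 1.43 uM quinidine.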

[7] = molecular target: Cytochrome P450 2C19 (Homo sapiens) (UniProt P33261); assay: qHTS Assay for Inhibitors and Substrates of Cytochrome P450 2C19 (AID 899; active = well fitted inhibition curve with a large enough effect; also: nearly all actives have a fitted effect of over 60% in size; also: potency is read from the fitted curve at half-maximal effect)
Sequence of Cytochrome P450 2C19 (Homo sapiens) (P33261 whole entry, looked up): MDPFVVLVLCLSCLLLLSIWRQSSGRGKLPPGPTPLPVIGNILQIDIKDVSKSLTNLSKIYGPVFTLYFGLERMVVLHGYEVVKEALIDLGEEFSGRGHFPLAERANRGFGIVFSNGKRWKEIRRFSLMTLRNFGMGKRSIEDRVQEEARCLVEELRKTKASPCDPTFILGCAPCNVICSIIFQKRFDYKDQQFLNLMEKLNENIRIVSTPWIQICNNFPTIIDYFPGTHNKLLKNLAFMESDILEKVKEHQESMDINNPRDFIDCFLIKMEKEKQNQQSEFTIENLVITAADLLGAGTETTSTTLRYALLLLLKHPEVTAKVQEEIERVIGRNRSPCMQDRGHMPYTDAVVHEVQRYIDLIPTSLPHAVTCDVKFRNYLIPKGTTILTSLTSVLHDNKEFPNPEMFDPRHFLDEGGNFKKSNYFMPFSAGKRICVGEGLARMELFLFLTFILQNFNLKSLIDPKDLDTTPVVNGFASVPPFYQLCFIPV
In short: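 Luminescence readout of luciferin formed from 10uM Luciferin-H EGE (KM level) by 5 nM CYP2C19 in 50mM KPO4. 60 min NADPH-driven reaction at 37C after 10 min compound preincubation; data scaled to 57uM ketoconazole inhibition.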

Sequence of Cytochrome P450 1A2 (Homo sapiens) (P05177 whole entry, looked up): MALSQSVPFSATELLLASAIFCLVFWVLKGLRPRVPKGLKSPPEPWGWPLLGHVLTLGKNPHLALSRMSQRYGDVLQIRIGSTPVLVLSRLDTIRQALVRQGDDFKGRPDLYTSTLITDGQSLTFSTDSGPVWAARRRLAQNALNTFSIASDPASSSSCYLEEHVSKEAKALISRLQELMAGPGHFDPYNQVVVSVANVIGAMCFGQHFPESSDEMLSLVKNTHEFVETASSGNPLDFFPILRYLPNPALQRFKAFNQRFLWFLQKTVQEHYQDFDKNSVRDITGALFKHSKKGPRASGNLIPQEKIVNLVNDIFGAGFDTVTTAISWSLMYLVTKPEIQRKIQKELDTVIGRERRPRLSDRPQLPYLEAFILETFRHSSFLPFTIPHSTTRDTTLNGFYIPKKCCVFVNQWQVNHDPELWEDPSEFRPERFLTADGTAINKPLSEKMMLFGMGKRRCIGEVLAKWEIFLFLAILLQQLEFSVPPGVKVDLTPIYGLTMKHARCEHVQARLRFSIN

## CC(C)[C@@H](CC(=O)N[C@@H]1CCNC[C@H]1C(=O)N[C@H](CC(=O)N[C@@H](CCC(=O)O)CC(=O)O)Cc1ccccc1)NC(=O)C[C@H](Cc1c[nH]c2ccccc12)NC(=O)[C@@H]1CNCC[C@H]1N
[1]
  Potency: inactive
[2]
  Potency: > 46 µM
[3]
  Potency: inactive
[4]
  Potency: inactive
[5]
  Potency: inactive
[6]
  Potency: inactive
[7]
  Potency: inactive

## CC(C)C[C@@H](CC(=O)N[C@H](CC(=O)N[C@@H]1CCNC[C@H]1C(=O)N[C@H](CC(=O)N[C@@H](CCC(=O)O)CC(=O)O)CC(C)C)C(C)C)NC(=O)[C@@H]1CCCC[C@H]1N
[1]
  Potency: inactive
[2]
  Potency: > 46 µM
[3]
  Potency: inactive
[4]
  Potency: inactive

## CC(C)C[C@@H](CC(=O)N[C@@H](CCC(=O)O)CC(=O)O)NC(=O)[C@@H]1CNCC[C@H]1NC(=O)C[C@H](CCCN)NC(=O)C[C@H](CO)NC(=O)[C@@H]1CNCC[C@H]1N
[1]
  Potency: inactive
[2]
  Potency: > 46 µM
[3]
  Potency: inactive
[4]
  Potency: inactive
[6]
  Potency: inactive

## CC(C)[C@@H](CC(=O)N[C@@H]1CCCC[C@H]1C(=O)N[C@H](CC(=O)N[C@@H](CCC(=O)O)CC(=O)O)Cc1c[nH]c2ccccc12)NC(=O)C[C@H](CO)NC(=O)[C@@H]1CCCC[C@H]1N
[1]
  Potency: inactive
[2]
  Potency: > 46 µM
[3]
  Potency: inactive
[4]
  Potency: inactive
[5]
  Potency: inactive
[6]
  Potency: inactive
[7]
  Potency: inactive

## CC(C)C[C@@H](CC(=O)N[C@@H](CCC(=O)O)CC(=O)O)NC(=O)[C@@H]1CCCC[C@H]1NC(=O)C[C@@H](NC(=O)C[C@H](Cc1c[nH]c2ccccc12)NC(=O)[C@@H]1CCCC[C@H]1N)C(C)C
[1]
  Potency: inactive
[2]
  Potency: > 46 µM
[4]
  Potency: inactive
[5]
  Potency: inactive
[6]
  Potency: inactive

## CC(C)C[C@@H](CC(=O)N[C@@H](CCC(=O)O)CC(=O)O)NC(=O)[C@@H]1CNCC[C@H]1NC(=O)C[C@@H](NC(=O)C[C@H](Cc1c[nH]c2ccccc12)NC(=O)[C@@H]1CCCC[C@H]1N)C(C)C
[1]
  Potency: inactive
[2]
  Potency: > 46 µM
[4]
  Potency: inactive
[6]
  Potency: inactive

## CCC[C@@H]1C[C@@]1(CCC)C(NC(=O)c1ccc(-c2ccccc2)cc1)c1cccc(Cl)c1 (stereo partly specified)
[1]
  Potency: inactive
[3]
  Potency: inactive
[4]
  Potency: inactive

## Clc1ccc(CO[C@@H](Cn2ccnc2)c2ccc(Cl)cc2Cl)cc1
[1]
  Potency: 0.1 µM (active)
[2]
  Potency: > 20.6 µM
[6]
  Potency: 0.199 µM (active)
[7]
  Potency: 0.0631 µM (active)

## CC(C)[C@@H](CC(=O)N[C@@H]1CCNC[C@H]1C(=O)N[C@H](CC(=O)N[C@@H](CCC(=O)O)CC(=O)O)Cc1c[nH]c2ccccc12)NC(=O)C[C@H](Cc1ccccc1)NC(=O)[C@@H]1CNCC[C@H]1N
[1]
  Potency: 31.6 µM (active)
[2]
  Potency: > 46 µM
[4]
  Potency: inactive
[5]
  Potency: inactive
[6]
  Potency: inactive
[7]
  Potency: inactive

## NCCC[C@@H](CC(=O)N[C@@H]1CCNC[C@H]1C(=O)N[C@H](CC(=O)N[C@@H](CCC(=O)O)CC(=O)O)Cc1c[nH]c2ccccc12)NC(=O)C[C@H](Cc1c[nH]c2ccccc12)NC(=O)[C@@H]1CCCC[C@H]1N
[1]
  Potency: inactive
[2]
  Potency: > 46 µM
[3]
  Potency: inactive
[6]
  Potency: inactive
[7]
  Potency: inactive

## CC(C)C[C@@H](CC(=O)N[C@@H](CCCN)CC(=O)N[C@@H]1CCNC[C@H]1C(=O)N[C@H](CC(=O)N[C@@H](CCC(=O)O)CC(=O)O)Cc1c[nH]c2ccccc12)NC(=O)[C@@H]1CNCC[C@H]1N
[1]
  Potency: inactive
[2]
  Potency: > 46 µM
[4]
  Potency: inactive
[5]
  Potency: inactive
[6]
  Potency: inactive
[7]
  Potency: inactive
